The GenesisPotency data set
In all, about 290,000 compounds went through this assay and about 3,000 (1%) were called active. Rule as the data show it: active = inhibition mostly above about 36% (no sharp cut-off); inactive = mostly below about 34%. Only a selection was taken, and actives are over-represented in it overall.

Each molecule was assayed against T1, Nucleotide-binding oligomerization domain-containing protein 1, Homo sapiens (UniProt Q9Y239) (assay: inhibition of NOD1-driven NF-kB reporter – cell-based, luminescence, uHTS, primary screen (AID 1578)).
T1 sequence (whole entry): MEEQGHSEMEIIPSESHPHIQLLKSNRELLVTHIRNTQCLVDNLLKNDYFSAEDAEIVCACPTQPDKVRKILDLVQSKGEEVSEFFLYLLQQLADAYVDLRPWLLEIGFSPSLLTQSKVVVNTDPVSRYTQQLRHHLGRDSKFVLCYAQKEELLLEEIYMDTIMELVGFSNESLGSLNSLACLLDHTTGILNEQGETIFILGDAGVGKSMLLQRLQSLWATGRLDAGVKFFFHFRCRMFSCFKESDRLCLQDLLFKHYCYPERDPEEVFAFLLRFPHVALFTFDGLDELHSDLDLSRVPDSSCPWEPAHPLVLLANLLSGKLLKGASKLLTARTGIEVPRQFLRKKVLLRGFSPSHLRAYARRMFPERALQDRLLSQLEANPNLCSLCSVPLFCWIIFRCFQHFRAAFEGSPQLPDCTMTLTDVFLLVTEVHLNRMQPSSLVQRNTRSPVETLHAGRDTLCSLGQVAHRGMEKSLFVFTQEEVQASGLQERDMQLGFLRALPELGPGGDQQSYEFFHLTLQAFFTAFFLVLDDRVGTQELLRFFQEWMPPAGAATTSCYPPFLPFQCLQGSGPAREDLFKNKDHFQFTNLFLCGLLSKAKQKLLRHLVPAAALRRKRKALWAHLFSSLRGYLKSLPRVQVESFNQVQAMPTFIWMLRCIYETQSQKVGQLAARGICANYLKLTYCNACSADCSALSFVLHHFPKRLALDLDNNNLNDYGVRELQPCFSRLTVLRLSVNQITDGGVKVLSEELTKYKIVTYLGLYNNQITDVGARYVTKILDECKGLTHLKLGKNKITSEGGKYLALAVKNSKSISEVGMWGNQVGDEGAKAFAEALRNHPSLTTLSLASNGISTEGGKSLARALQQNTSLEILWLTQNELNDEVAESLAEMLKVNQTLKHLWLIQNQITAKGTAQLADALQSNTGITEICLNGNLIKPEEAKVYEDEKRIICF

outcome, active:
Cc1cc(C)cc(OCC(=O)OC/C(O)=C(\C#N)c2nc3ccccc3[nH]2)c1
COc1ccc(-c2cc(=O)oc3c(C)c(O)ccc23)cc1
COc1ccccc1C(=O)Nc1nc2ccccc2s1
C/C(=N\NC(=O)C1COc2ccccc2O1)c1ccccn1 (configuration not stated)
Cc1ccc(-c2nn(-c3ccccc3)cc2/C=N/NC(=O)c2ccc(Br)o2)cc1
COc1cccc(C(=O)Nc2ccc3nc(N4CCN(c5ncccn5)CC4)cc(C)c3c2)c1OC
CC1=C(C(=O)OCc2ccc3c(c2)OCO3)C(c2ccc(O)c([N+](=O)[O-])c2)NC(=O)N1 (configuration not stated)
Cc1ccc(Cl)cc1N1CCN(C(=O)c2cc3c(=O)[nH]c4ccccc4c3n2C)CC1
O=C(/C=C/c1ccc([N+](=O)[O-])s1)N1CCCCC1
C=C1C(=O)O[C@@H]2C[C@@H](C)[C@@H]3C=CC(=O)[C@@]3(C)[C@@H](OC(C)=O)[C@H]12
O=C(Nc1ccc(Cl)cn1)C1CCN(c2ncnc3c2nc2n3CCCCC2)CC1
COc1ccc(CCNc2ncnc3c2oc2ccccc23)cc1OC.Cl
C=CCn1c(Oc2ccc(C(=O)OC)cc2)nc2c1c(=O)n(C)c(=O)n2C
COc1ccc2cc(C(N)=O)c(=Nc3ccc(C)cc3)oc2c1
CC(C)c1noc2ncc(C(=O)c3cc(Cl)cc(Cl)c3O)cc12
CN(C)c1ccnc2sc3c(=O)n(Cc4ccccc4)cnc3c12
O=C(CN1C(=O)c2ccccc2S1(=O)=O)c1ccc2c(c1)OCCCO2
COc1ccccc1/C=C/C(=O)c1c2c(c(C)[nH]c1=O)CCCC2
Nc1ncc(Br)cc1S(=O)(=O)Nc1cc(C(F)(F)F)cc(C(F)(F)F)c1
Cc1ccc(-n2ncc3c2CCCC3NC(=O)c2ocnc2C)cc1C (configuration not stated)
O=C(Nc1ccc(F)cc1)c1ccc(CN2CCc3ccccc3C2)cc1
O=S(=O)(Nc1cccc2ncccc12)c1cccs1
CC(C)(C)c1ccc(C(=O)N2CCCCCC2=O)cc1
CCCCCCCCC[n+]1cccc2c3ccccc3ccc21.[Br-]
CN(C)CC(CCC(CN(C)C)C(=O)c1ccccc1)C(=O)c1ccccc1.Cl (configuration not stated)
CNC(=O)c1nnsc1S(=O)(=O)c1ccc(Cl)cc1
Oc1c(Cl)cc(Cl)cc1/C=C/c1ccc2cccc(O)c2n1
COc1cc(NS(=O)(=O)c2ccc3ccccc3c2)c2ncccc2c1
COc1ccc(Cc2nc3ccc(C(=O)N4CCN(C)C(C)C4)cc3o2)cc1OC (configuration not stated)
O=C(Nc1ccc(CN2CCOCC2)cc1)c1ccc(-c2ccc(Cl)cc2Cl)o1
O=c1oc2ccc(Br)cc2cc1S(=O)(=O)c1ccc(F)cc1
O=C(CN1C(=O)c2ccccc2S1(=O)=O)c1ccc2c(c1)OCCO2
Cc1ccc(C(=O)Sc2cccccc2=O)cc1
Cn1c(=O)c(C(=O)CCl)c(N)n(Cc2ccccc2)c1=O
COc1ccc(C2C(O)C(c3c[nH]c4ccccc34)=NN2C(=O)CCl)cc1 (configuration not stated)
O=C(Nc1ccc(Oc2ccccc2)cc1)C1CCN(c2c3c(nc4ncnn24)CCC3)CC1
CCc1nnc(NC(=O)c2ccc(Cl)c(S(=O)(=O)N3CCc4ccccc43)c2)s1
N#CCCS(=O)(=O)c1nnnn1-c1ccccc1
O=C1CCC2S/C(=C/Nc3ccc(C(F)(F)F)cc3)C(=O)N12 (configuration not stated)
CC(=O)c1c(C)[nH]c(C(=O)OCC(=O)Nc2ccc(C)cc2[N+](=O)[O-])c1C
O=C(NCc1ccccc1)C1=C[C@@H](c2csc3ccccc23)C[C@@H](OCCCCO)O1
Cc1c(C(C)NC(=O)c2cc(COc3cccc4cnccc34)on2)cnn1C (configuration not stated)
Cc1ccc(-n2nc3c(=O)n(C(C)C(=O)NCCCc4ccccc4)nc(C)c3c2C)cc1 (configuration not stated)
N#CCc1ccc(NC(=O)c2ccc(CN3CCc4ccccc4C3)cc2)cc1
Cc1ccc(NC(=O)c2ccccc2NS(=O)(=O)c2ccc(Cl)s2)cc1
COc1ccc(C2=Nn3c(nnc3-c3ccncc3)SC2)cc1
O=C(N/N=C/c1ccccn1)c1cc(-c2ccccc2)nc2ccccc12
Cc1ccc(-c2csc(NC(=O)C3=NN(c4ccccc4)C(=O)CC3)n2)cc1
COc1cccc(C(=O)c2sc(NC(C)C)nc2N)c1
COc1ccc(-c2cn[nH]c2-c2ccc(OC)cc2O)cc1
O=[N+]([O-])c1ccc(Oc2ccc(F)cc2Br)c2ccncc12
O=C(COc1ccc2c(-c3ccccc3)cc(=O)oc2c1)Nc1ccc(CCO)cc1
Cc1nc2ccccc2c(C)c1C(=O)c1ccc(F)cc1.Cl
C/C(=N\NC(=O)c1ccc(F)cc1)c1ccccn1
N#C/C(=C(/O)COC(=O)COc1ccc(Cl)cc1)c1nc2ccccc2[nH]1
Clc1ccc(-c2csc3ncnc(NCCN4CCOCC4)c23)cc1
C(=N\Nc1nc(-c2ccccn2)nc2ccccc12)/c1ccccc1
Cc1cc(C(=O)NC2CCCc3c2cnn3-c2ccc(C(C)(C)C)cc2)nn1C (configuration not stated)
Cc1cc(C(=O)N/N=C/c2cc(Br)ccc2OC(=O)c2ccccc2)n[nH]1
COc1ccccc1-c1nnc(Nc2nc3c(OC)cccc3s2)o1
COc1ccc(-c2cc(=O)oc3cc(OC(=O)C4CCCCC4)c(Cl)cc23)cc1
COc1cccc(C(=O)N/N=C(/c2ccccc2)c2ccccn2)c1
O=C(O)CCSc1nnc(-c2ccc3c(c2)OCO3)o1
Cn1c2ccccc2c(=O)c2c(=O)n(C3CCCCC3)c(-c3ccco3)nc21
CC(=O)n1cc(N(C(=O)CCl)c2ccccc2)c2ccccc21
COc1ccc(-c2cc(C(F)(F)F)nc(S(=O)(=O)CCCC(=O)Nc3cccc(O)c3)n2)cc1OC
O=C(NCc1cccnc1)/C(=C/c1ccc(-c2cccc(Cl)c2)o1)S(=O)(=O)c1ccccc1
Cc1ccc(OCC(=O)c2cc(C)n(Cc3ccco3)c2C)c([N+](=O)[O-])n1
CCCc1nnc(NC(=O)c2nc(S(=O)(=O)Cc3cccc(C)c3)ncc2Cl)s1
Cn1cc([N+](=O)[O-])c(C(=O)Nc2nc(-c3ccc(Cl)cc3)cs2)n1
CCN(CC)S(=O)(=O)c1ccc2[nH]cc(C(=O)NCCC3=CCCCC3)c(=O)c2c1
CCOC(=O)c1cccc2c1-c1ccccc1/C2=N/O
O=C(Nc1nnc(-c2ccc(F)cc2)o1)c1cc(Cl)sc1Cl
Cc1cccc(N(Cc2cc(=O)[nH]c3ccccc23)C(=O)CCl)c1
O=c1c(C(c2ccccc2)c2c(O)sc3ccccc3c2=O)c(O)sc2ccccc12
Cc1onc(-c2c(F)cccc2Cl)c1C(=O)Nc1nnc(C(F)(F)F)s1
COc1ccc(CCNC(=O)C(C)n2nc(C)c3c(C)n(-c4ccc(C)cc4)nc3c2=O)c(OC)c1 (configuration not stated)
